High-throughput results as filed in PubChem.
PK Bst = Pyruvate Kinase; purified pyruvate kinase, luminescence ATP production; ribose 5-phosphate activator present at AC10; Potency, µM; hit rate 1.2% among 51,000; AID 361, 2006; in the data active means potency below about 11 µM; inconclusive means mostly about 12 µM to 25 µM;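 the screen sought inhibitors and activators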
GFP derepression = qHTS Assay for Epigenetic Modulators | hit rate 0.09% among 68,000 | Potency, µM (top dose mostly 46.1 µM) | mouse C127i GFP locus derepression, cytometry, 30 h
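Locus derepression in mouse mammary C127i cells whose integrated CMV-GFP reporter is normally silent; GFP expression after 30 h compound treatment was quantified by counting fluorescent cells.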
Luciferase inh = qHTS Assay for Inhibitors of Firefly Luciferase | Luciferin 4-monooxygenase (Photinus pyralis), P08659 | purified firefly luciferase, luminescence, 8 min | Potency, µM (series often up to 57.1 µM), most hits filed as inhibitors | hit rate 2.2% among 72,000; further: nearly all actives have a fitted effect of over 40% in size
Target sequence (P08659 whole entry, looked up): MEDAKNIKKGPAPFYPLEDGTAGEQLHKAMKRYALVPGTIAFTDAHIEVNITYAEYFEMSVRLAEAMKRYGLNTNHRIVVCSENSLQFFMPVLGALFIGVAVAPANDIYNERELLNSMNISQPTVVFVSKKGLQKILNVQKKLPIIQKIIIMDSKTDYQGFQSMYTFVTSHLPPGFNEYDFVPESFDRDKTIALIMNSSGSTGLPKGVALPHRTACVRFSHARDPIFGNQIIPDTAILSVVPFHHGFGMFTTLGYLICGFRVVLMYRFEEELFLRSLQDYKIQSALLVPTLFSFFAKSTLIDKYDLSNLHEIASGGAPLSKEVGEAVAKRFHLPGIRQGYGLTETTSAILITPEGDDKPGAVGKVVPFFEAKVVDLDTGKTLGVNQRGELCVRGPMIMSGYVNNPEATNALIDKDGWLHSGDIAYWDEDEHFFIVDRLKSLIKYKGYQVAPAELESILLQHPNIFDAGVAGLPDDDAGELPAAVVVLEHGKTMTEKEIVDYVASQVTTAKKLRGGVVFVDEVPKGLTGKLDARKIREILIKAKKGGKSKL
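qHTS concentration-response profiling: light output of P. pyralis luciferase with luciferin and 10 uM ATP, imidazole buffer pH 7.2. Read by luminescence after 8-min room-temperature incubation.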
HBB splicing = qHTS Assay for Modulators of Hemoglobin Beta Chain Splicing; Potency, µM (highest dose often 46.1 µM), hits mostly activators; HBB splicing reporter cell assay, activation; EGFP reporter with mutant IVS2-654 intron; response scale: normalised to 500 nM splice-correcting PNA; hit rate 0.06% among 65,000
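HeLa cells stably expressing EGFP interrupted by mutant beta-globin intron 2 (IVS2-654), 500/well in 2% FCS. Treated with compound for 2 days at 37C. Splicing correction scored as total well GFP intensity (488 nm excitation, 500-520 nm emission); 500 nM antisense PNA served as control.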
Ub-GFP proteasome = Ubiquitin-GFP Assay. Ubiquitin-GFP reporter cells, proteasome inhibition, GFP fluorescence; response scale: untreated = 0%, 10 µM MG-132 = 100%. Potency, µM (highest dose often 45.9 µM), most hits filed as activators. 67,000 tested, under 10 active. AID 526, 2006; active means well fitted activation curve with a large enough effect, not every such curve was filed as active; inconclusive means small, poorly fitted or top-dose-only effect, or another doubt; inactive means no such curve, though single readings can be large or run the other way
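Reporter cells (U2OS, ubiquitin-G76V-GFP fusion) are plated overnight, then treated 4 hr at 37 °C with compound titrations from 46 uM down to 2.9 nM. Activity is scaled against untreated cells and 10 uM MG-132.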
A number is an active result; i = inactive; ? = inconclusive; nt = no result given; ! = a repeat was not active; [ ] = remark or other dose. An excerpt weighted towards active compounds, which were near 2.6% of everything screened. Unless noted, the call rests on the fitted dose curve; in most records, active means well fitted curve in the direction sought with a large enough effect; inconclusive means small, poorly fitted or top-dose-only effect, or another doubt; inactive means no such curve, though single readings can be large; an effect the other way counts as inactive or inconclusive.

SMILES | PK Bst | GFP derepression | Luciferase inh | HBB splicing | Ub-GFP proteasome
CC(=O)Nc1ccc2nc(-c3cccnc3)[nH]c2c1 | i | i | i | nt | i
CCCC(=O)Nc1ccc(-c2nc3cc(C)ccc3o2)cc1 | 5.34 | i | 3.98µM | i | i
Cc1ccc(-c2nc(-c3nccc4ccccc34)oc2-c2ccccc2)cc1 | nt | i[9.22 µM] | 3.2µM | i[9.22 µM] | i[9.17 µM]
O=C(Nc1ccc2c(c1)OCO2)c1cccc(F)c1 | nt | i | ? | i | i
c1c[nH]cn1 | nt | nt | nt | i | nt
O=C(/C=C\Nc1cccc(F)c1)c1ccc2c(c1)OCO2 | nt | i | 0.398µM | i[0.0738 µM] | i[9.17 µM]
O=C(SCc1cccc2ccccc12)c1ccc(Cl)cc1 | nt | i[9.22 µM] | i[11.4 µM] | i[9.22 µM] | i[9.17 µM]
CN(C)Cc1ccccc1-c1cc(NCc2ccccc2)ncn1 | nt | i[9.22 µM] | i[2.29 µM] | i | i
O=C(CCNc1ccccc1)c1ccc2c(c1)OCO2 | nt | i | 15.8µM | i | i
O=C(NC1CC1)c1cccc(Nc2ccc(-c3ccc4c(c3)OCCO4)nn2)c1 | 1.46 | i | 2µM | nt | i
Cc1ccc(OCc2nc(C#N)c(NCCCn3ccnc3)o2)cc1 | i | i | i | i | i
CC(=O)N1CC=CC1(C)C(=O)NCC1CC1 (centres undefined) | nt | nt | nt | i | nt
c1ccc2c(NCCN3CCOCC3)nc(-c3ccoc3)nc2c1 | nt | i[9.22 µM] | i[2.29 µM] | i | i
Clc1ccccc1-c1ccc2ncnc(NCCN3CCOCC3)c2c1 | nt | i[9.22 µM] | i[2.29 µM] | i | i
CN(C)c1ccc(N=Nc2cccc3ccoc23)cc1 | nt | i[9.22 µM] | 4µM | i[9.22 µM] | i[9.17 µM]
CSc1nnc2n(C3CCCCC3)c(=O)c3c4c(sc3n12)CCCC4 | i | i | i | nt | nt
COCCn1c(=O)c(-c2ccc(Cl)cc2)nc2cnc(Oc3ccccc3)nc21 | nt | i[9.22 µM] | i[11.4 µM] | i | i
O=C(O)c1cc(-c2ccc(-c3ccccc3)cc2)nc2cc3ccccc3cc12 | nt | i[9.22 µM] | ? | i[9.22 µM] | i[9.17 µM]
O=C(COC(=O)c1cccs1)c1ccccc1 | ? | i | 5µM | i | i
COc1ccc(-n2c(=O)c(-c3cn(C)c4ccccc34)nc3cnc(N4CCOCC4)nc32)cc1 | nt | i[9.22 µM] | i[11.4 µM] | i | i
COCCn1c(C)cc(C(=O)CSc2nc3ccccc3o2)c1C | nt | i | 7.9µM | i | i
O=C(Nc1ccc2sccc2c1)c1ccc(Cl)s1 | nt | nt | 1.58µM | i | i
O=C(Nc1ccc2nc(-c3cccnc3)[nH]c2c1)c1ccco1 | nt | i | 16µM | i | i
O=C(c1cc(-c2ccc(F)cc2)on1)N1CCCC1 | nt | i | 12.6µM | i | i
C/C(O)=C(/N=O)C(=O)Nc1ccccc1 | i | i | i | i | i
SMILES | PK Bst | GFP derepression | Luciferase inh | HBB splicing | Ub-GFP proteasome
C[C@H](C(=O)c1ccncc1)c1ccccn1 | nt | i[9.22 µM] | i[11.4 µM] | i[9.22 µM] | i[9.17 µM]
Cn1ccnc1SCC(=O)Nc1ccc2ccccc2c1 | i | i | 12.6µM | i | i
Cc1ccc(Nc2nc(N)nc(CSc3nccn3C)n2)cc1 | nt | i | 20µM | i | i
O=C(Nc1cccnc1)c1cc(-c2ccc3c(c2)OCO3)on1 | nt | i | 0.794µM | i | i
O=C(c1ccccc1)c1nnc(-c2ccccc2F)o1 | 8.49 | i | 3.98µM | i | i
CC(C)OC(=O)CSc1nnc(-c2ccc(O)cc2)n1Cc1ccccc1 | nt | i | 25.1µM | i | i
COc1ccccc1Nc1nc(N)nc(-c2cc3ccccc3o2)n1 | nt | i | i | i | i
Nc1ccc(-c2nc3c(Cl)c(N)ccc3[nH]2)cc1 | i | i | 15.8µM | i | i
Nc1nonc1-c1noc(COc2ccccc2Cl)n1 | nt | i | 13µM | i | i
O=[N+]([O-])c1ccc(CSCc2ccc(Cl)cc2)cc1 | nt | i[9.22 µM] | i[11.4 µM] | i[9.22 µM] | i[9.17 µM]
COc1ncc2nc(CCc3ccccc3)c(=O)n(C)c2n1 | nt | i[9.22 µM] | i[11.4 µM] | i | i
CCS(=O)(=O)NCCc1cc2c(OC)ccc(OC)c2[nH]c1=O | 11 | i | i | i | i
O=[N+]([O-])c1ccc(Cl)c(CNc2ncnc3c2ncn3[C@@H]2CCCCO2)c1 | nt | i[9.22 µM] | i[11.4 µM] | i[9.22 µM] | i[9.17 µM]
COc1cc(C(=O)Oc2c(CN3CCOCC3)cc(Cl)c3cccnc23)cc(OC)c1OC | nt | nt | i | i | i
CCOC(=O)CSc1nnc2n(Cc3ccccc3)c(=O)c3c4c(sc3n12)CCC4 | 5.06 | i | i | nt | nt
COc1ccc(OC)c2sc(N3CCN(c4ccccc4)CC3)nc12 | ? | i | 25µM | i | i
Clc1ccc2c(c1)C1OCCC1C(c1ccco1)N2 (centres undefined) | 9.6 | i | 16µM | nt | i
O=S(=O)(c1cccc(C(F)(F)F)c1)N1c2ccccc2-n2cccc2[C@H]1c1cccnc1 | nt | i[9.22 µM] | i[11.4 µM] | i[9.22 µM] | i[9.17 µM]
Nc1nc(CSc2ncn(-c3ccccc3)n2)cs1 | nt | i | 25µM | i | i
CN(C)c1nc(-c2ccoc2)nc2ccccc12 | nt | i[9.22 µM] | i[2.29 µM] | i | i
Cc1ccc(-c2nnc(-c3ccccc3)o2)cc1Br | i | i | i | nt | nt
c1ccc(CCc2nc(-c3ccccn3)no2)cc1 | i | i | i | i | i
COc1ccc(/C=N/n2cc(-c3ccccc3)nc2N)cc1 | nt | i | i | i[9.22 µM] | i
O=C1c2ccccc2NC(c2ccc3c(c2)OCO3)N1O (centres undefined) | i | i | i | i | i
O=C1CC2(CCCC2)CC(=O)N1CCCCNC[C@H]1COc2ccccc2O1 | nt | i | i | nt | i
SMILES | PK Bst | GFP derepression | Luciferase inh | HBB splicing | Ub-GFP proteasome
Cc1ccccc1OCC(=O)Nc1cccc(N(C)S(C)(=O)=O)c1 | nt | i | 20µM | i | i
Cc1ccccc1-c1nnc(-c2ccc(Br)cc2)o1 | 4.4 | i | i | nt | i
Clc1ccccc1OCc1nc(-c2ccccn2)no1 | i | i | 10µM | i | i
CCC(=O)Nc1cccc(NC(=O)c2cc3ccccc3o2)c1 | nt | i | 4µM | i | i
CC(C)Cc1cc(C(=O)Nc2cc(Cl)ccc2Cl)no1 | nt | nt | i | i | i
Clc1ccc(OCc2nc(-c3ccccn3)no2)c(Br)c1 | nt | i | 2.5µM | i | i
